Records with an inconclusive call do not appear. Calls of active or inactive are those of the source. Unless noted, calls come from the whole dose curve; as a rule, active = well fitted curve in the direction sought with a large enough effect; inconclusive = small, poorly fitted or top-dose-only effect, or another doubt; inactive = no such curve, though single readings can be large; an effect the other way counts as inactive or inconclusive. Residues, ends and D or L forms follow the SMILES beside them. A value given as a limit tells only on which side of the number the result lay.

Assay [1] concerns the target Glucocorticoid receptor (Homo sapiens) (UniProt P04150). Put plainly: GR-GFP Redistribution (AID 450;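 active = compounds whose dose series gives a full or clear partial fitted curve of increased nuclear translocation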; note: potency is the fitted concentration of half-maximal effect). The following applies: U2OS GR-GFP nuclear translocation, laser cytometry, 2 h.
Assay [2] shares this target. As to the kind of experiment: GR-EFC Redistribution (AID 451; calls by dose curve; note: potency is the fitted concentration of half-maximal effect). The following applies: CHO-K1 GR-EFC translocation, beta-gal luminescence, 2 h. In outline: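 CHO-K1 cells stably expressing nuclear-localized β-gal enzyme acceptor and GR fused C-terminally to the enzyme donor fragment; ligand-driven nuclear translocation restores β-gal by complementation. Compounds titrated up to 46 uM final, 2 h at 37 °C; luminescence read.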

The target of assay [3] is Mitogen-activated protein kinase 10 (Mus musculus) (UniProt Q61831). As to the kind of experiment: JNK3 AlphaScreen Assay (AID 530; active = well fitted curve in either direction with a large enough effect, not every such curve was filed as active;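 note: kinase came from lysate of stimulated human HepG2 cells; signal reports phosphorylation of biotinylated GST-cJun 1-79 at Ser73 with 10 µM ATP; % is set by controls: 0 for no effect and ±100 for the full control effect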). As to conditions: JNK3 lysate, c-Jun phosphorylation; series mostly up to 57.1 µM. In outline:
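Biotinylated GST-cJun(1-79) served as substrate for JNK3 in HepG2 lysates stimulated with IL-1beta and TNF-alpha. ATP was 10 uM final, pH 7.6. Ser73 phosphorylation was quantified by AlphaScreen (680 nm excitation).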
For orientation: Alpha assays give light when donor and acceptor beads are brought close together.

For assay [4], the target named is 3',5'-cyclic-AMP phosphodiesterase 4B (Homo sapiens) (UniProt Q07343). As to the kind of experiment: qHTS Assay for Inhibitors of PDE-IV (AID 607; active = well fitted activation curve with a large enough effect in the main read-out, with a control signal flat, not every such curve was filed as active; note: % of control where 0% means no effect). As to conditions: HEK293 ACTOne CNG channel cells, membrane potential fluorescence; series mostly up to 22.9 µM. In outline:
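HEK293 ACTOne cells with CNG channel (1000/well), endogenous PDE4; membrane potential dye, compounds up to 22.9 uM final. Fluorescence Ex 535/Em 590; RO 20-1724 (100 uM final) as reference.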
On the technique in general: In qHTS, concentration-response curves come from the screen itself.

Assay [5] is described as follows: qHTS Assay for Lipid Storage Modulators (AID 1519; calls by dose curve; for activity change, negative = inhibition: % is set by controls: 0 for no effect and ±100 for the full control effect). The following applies: Drosophila S3 cells, BODIPY lipid droplet/cell ratio, laser cytometry, cells loaded with oleic acid; for activity change, negative = inhibition: at 57.5 µM (top of the series). In outline:
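Cells seeded at 5,000 per well were treated with compounds over a concentration series and loaded with oleic acid (400 uM, as added). Lipid droplet fluorescence (488 nm excitation, 500-530 nm channel) was read by laser-scanning cytometry and normalized to 20 uM Triacsin C.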

Assay [6] deals with Ubiquitin carboxyl-terminal hydrolase 1 (Homo sapiens) (UniProt O94782). As to the kind of experiment: Inhibitors of USP1/UAF1: Pilot qHTS (AID 504865).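 Note: rhodamine fluorescence freed from ubiquitin-rhodamine substrate followed over time; top concentration of the series differs between compounds; % is set by controls: 0 for no effect and ±100 for the full control effect; nearly all actives have a fitted effect of over 35% in size.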 As to conditions: purified USP1/UAF1, Ub-rhodamine cleavage fluorescence; series mostly up to 114 µM. In outline: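 Enzyme-free wells gave the negative control, while test wells held 1nM USP1/UAF1 preincubated with compound for 15 min at room temperature. Ub-Rho at 150nM final started the reaction, and fluorescence at 480/540 nm was recorded kinetically.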
Ubiquitin carboxyl-terminal hydrolase 1 (Homo sapiens), sequence (O94782 whole entry, looked up): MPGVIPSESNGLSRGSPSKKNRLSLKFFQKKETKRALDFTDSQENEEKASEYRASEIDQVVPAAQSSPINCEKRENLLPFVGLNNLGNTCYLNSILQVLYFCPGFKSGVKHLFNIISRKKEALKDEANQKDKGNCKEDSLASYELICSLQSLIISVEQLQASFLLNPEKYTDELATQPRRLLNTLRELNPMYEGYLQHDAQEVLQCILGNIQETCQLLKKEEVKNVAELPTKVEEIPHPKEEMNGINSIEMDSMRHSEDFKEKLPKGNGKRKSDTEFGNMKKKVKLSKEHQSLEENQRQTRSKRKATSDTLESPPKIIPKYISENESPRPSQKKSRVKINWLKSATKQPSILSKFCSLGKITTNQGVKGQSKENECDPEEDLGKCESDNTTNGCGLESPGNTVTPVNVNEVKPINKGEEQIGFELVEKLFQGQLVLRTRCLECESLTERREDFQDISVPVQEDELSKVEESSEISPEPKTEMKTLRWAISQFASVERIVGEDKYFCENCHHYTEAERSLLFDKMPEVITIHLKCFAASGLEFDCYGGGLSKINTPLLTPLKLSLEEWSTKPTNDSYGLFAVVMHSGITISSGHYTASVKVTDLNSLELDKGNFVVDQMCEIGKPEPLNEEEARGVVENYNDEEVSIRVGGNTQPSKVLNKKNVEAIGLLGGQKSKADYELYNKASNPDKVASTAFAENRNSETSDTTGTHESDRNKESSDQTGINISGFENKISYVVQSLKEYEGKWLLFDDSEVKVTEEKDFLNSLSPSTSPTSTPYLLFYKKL

In assay [7] the target is DNA dC->dU-editing enzyme APOBEC-3G (Homo sapiens) (UniProt Q9HC16). Put plainly: qHTS for inhibitors of Vif-A3G interactions: Validation (AID 588379). Note: 0% is about no effect. The following applies: Vif-A3G protein interaction assay; series mostly up to 46.1 µM. The essentials:
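Yellow fluorescence (Ex 488, Em 500-530) of Vif-coexpressing HeLa A3G-eYFP cells, scanned by Acumen cytometer, reports blocked A3G degradation. Cells plated at 700/well overnight at 37 deg C before compound addition, then a further overnight compound incubation at 37 deg C.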

Assay [8] concerns Zika virus NS2B-NS3 protease. Put plainly: Primary screen GU AMC qHTS for Zika virus inhibitors (AID 1347154).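 Note: 0% = no-inhibitor control and -100% = no-enzyme control; nearly all actives have a fitted effect of over 70% in size.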 As to conditions: Zika NS2B-NS3 unlinked protease, AMC fluorogenic substrate; series mostly up to 54.1 µM. The essentials:
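Unlinked Zika NS2B hydrophilic domain/NS3 protease domain noncovalent complex (25 nM final) in 10 mM Tris-HCl pH 8.0, 0.01% Tween 20, with AMC peptide substrate. Fluorescence (ex 340, em 450 nm) change over 15 min, room temperature; percent inhibition fitted to 4-parameter Hill equation.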

Assay [9] can be described thus: Primary qHTS for small molecule stabilizers of the endoplasmic reticulum resident proteome: Secreted ER Calcium Modulated Protein (SERCaMP) assay (AID 1508630). Note: % is set by controls: 0 for no effect and ±100 for the full control effect. The following applies: SH-SY5Y GLuc-SERCaMP (Gaussia luciferase released on ER calcium loss) secretion, thapsigargin, luminescence; series mostly up to 38.4 µM. In outline:
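The SH-SY5Y reporter protocol was run at 3 concentrations up to 38.3 uM (primary) or 11 concentrations (follow-up): 16 h compound, 100 nM thapsigargin for 4 h, then extracellular luciferase luminescence.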

In assay [10] the target is Cytochrome P450 3A4 (Homo sapiens) (UniProt P08684). Put plainly: qHTS Assay for Activators of Cytochrome P450 3A4 (AID 885). Note: nearly all actives have a fitted effect of over 65% in size. As to conditions: recombinant CYP3A4, Luciferin-PPXE luminescence, 60 min; series mostly up to 57.1 µM. In outline: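 Human CYP3A4 dealkylates Luciferin-PPXE to luciferin, which luciferase detection converts to light. Substrate was at its KM (25uM), buffer 200mM KPO4, reaction 60 min at RT.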
Cytochrome P450 3A4 (Homo sapiens), sequence (P08684 whole entry, looked up): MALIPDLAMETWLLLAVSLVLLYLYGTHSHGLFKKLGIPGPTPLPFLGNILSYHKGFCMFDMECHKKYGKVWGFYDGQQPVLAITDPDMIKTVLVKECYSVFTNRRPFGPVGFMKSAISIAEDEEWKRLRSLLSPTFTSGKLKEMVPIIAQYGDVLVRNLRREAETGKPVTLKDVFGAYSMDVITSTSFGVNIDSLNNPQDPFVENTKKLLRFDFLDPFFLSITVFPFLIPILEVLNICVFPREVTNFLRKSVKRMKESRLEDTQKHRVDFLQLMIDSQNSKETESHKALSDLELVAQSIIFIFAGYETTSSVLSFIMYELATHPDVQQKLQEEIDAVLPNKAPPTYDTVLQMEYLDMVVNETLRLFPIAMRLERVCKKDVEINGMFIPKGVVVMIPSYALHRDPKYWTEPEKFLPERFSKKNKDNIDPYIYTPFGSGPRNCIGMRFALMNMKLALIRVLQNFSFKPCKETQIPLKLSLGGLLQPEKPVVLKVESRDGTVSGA

In assay [11] the target is Cytochrome P450 2C9 (Homo sapiens) (UniProt P11712). Put plainly: qHTS Assay for Inhibitors and Substrates of Cytochrome P450 2C9 (AID 883). Note: potency is the fitted concentration of half-maximal effect; nearly all actives have a fitted effect of over 60% in size. The following applies: recombinant CYP2C9, luciferin-H luminescence, 60 min; series mostly up to 57.1 µM. In outline: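 CYP2C9 deoxyluciferin hydroxylation, 37C, 60 min with NADPH regeneration; 10nM enzyme, 100uM Luciferin-H (KM). Glo detection reagent stopped reaction; luminescence normalized to sulphaphenazole (57uM) full inhibition.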
Cytochrome P450 2C9 (Homo sapiens), sequence (P11712 whole entry, looked up): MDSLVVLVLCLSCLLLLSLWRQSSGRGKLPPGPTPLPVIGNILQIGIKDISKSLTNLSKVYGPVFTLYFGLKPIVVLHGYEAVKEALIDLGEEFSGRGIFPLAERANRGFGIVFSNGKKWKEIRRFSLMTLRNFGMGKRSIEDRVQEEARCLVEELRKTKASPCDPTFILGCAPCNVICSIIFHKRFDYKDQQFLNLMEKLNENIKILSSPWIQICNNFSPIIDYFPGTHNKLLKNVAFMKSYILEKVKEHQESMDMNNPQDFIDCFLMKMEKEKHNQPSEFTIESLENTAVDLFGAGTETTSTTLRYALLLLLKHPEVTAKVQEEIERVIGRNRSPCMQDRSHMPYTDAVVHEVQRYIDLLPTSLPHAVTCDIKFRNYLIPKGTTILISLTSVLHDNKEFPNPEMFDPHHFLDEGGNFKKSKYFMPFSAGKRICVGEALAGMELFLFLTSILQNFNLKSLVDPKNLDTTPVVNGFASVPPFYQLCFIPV

Assay [12] has as its target Cytochrome P450 2D6 (Homo sapiens) (UniProt P10635). Put plainly: qHTS Assay for Inhibitors and Substrates of Cytochrome P450 2D6 (AID 891). Note: potency is the fitted concentration of half-maximal effect; nearly all actives have a fitted effect of over 60% in size. As to conditions: recombinant CYP2D6, luciferin-ME EGE luminescence; series mostly up to 57.1 µM. The essentials:
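Luminescent read-out of luciferin formed by 5 nM human CYP2D6 demethylating 30 uM Luciferin-ME EGE (Km level) over 60 min at room temperature after NADPH regeneration addition. Data normalized to full inhibition by 1.43 uM quinidine.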

Setting [13] is: measured here: cell count channel max response.
[14] abbreviates: measured here: lipid channel max response.

Glucocorticoid receptor (Homo sapiens), sequence (P04150 whole entry, looked up, the tested form may be a part): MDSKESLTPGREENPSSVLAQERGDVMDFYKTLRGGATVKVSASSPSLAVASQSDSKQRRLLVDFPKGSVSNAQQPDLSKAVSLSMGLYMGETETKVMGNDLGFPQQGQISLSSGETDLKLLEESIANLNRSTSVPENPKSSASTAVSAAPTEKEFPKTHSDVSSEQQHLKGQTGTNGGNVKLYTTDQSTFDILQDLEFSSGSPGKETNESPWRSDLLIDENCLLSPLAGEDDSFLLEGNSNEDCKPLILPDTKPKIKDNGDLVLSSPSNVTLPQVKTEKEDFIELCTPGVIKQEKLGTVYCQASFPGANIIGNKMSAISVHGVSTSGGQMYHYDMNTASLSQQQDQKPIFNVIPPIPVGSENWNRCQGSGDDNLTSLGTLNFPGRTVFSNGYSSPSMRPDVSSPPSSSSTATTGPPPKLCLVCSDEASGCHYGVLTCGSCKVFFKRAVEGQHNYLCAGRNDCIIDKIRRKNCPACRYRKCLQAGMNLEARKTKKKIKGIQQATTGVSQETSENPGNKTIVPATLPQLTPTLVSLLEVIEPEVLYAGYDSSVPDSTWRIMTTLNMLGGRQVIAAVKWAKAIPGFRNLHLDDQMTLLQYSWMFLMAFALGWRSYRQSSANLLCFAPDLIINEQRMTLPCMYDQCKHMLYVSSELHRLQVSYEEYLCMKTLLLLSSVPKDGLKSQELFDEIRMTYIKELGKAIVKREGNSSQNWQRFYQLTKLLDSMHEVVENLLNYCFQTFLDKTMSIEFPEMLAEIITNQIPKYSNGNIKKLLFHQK
DNA dC->dU-editing enzyme APOBEC-3G (Homo sapiens), sequence (Q9HC16 whole entry, looked up): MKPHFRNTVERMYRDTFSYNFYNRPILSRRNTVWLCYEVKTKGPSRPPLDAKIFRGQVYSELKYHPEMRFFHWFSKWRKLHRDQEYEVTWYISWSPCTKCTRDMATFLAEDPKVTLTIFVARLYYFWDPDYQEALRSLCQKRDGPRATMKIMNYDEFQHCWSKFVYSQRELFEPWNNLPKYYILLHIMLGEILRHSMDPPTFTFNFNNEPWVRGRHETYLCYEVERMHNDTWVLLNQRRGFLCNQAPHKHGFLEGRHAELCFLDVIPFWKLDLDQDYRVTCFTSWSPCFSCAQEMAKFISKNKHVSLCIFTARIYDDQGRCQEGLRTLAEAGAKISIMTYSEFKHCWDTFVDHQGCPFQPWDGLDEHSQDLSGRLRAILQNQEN
3',5'-cyclic-AMP phosphodiesterase 4B (Homo sapiens), sequence (Q07343 whole entry, looked up): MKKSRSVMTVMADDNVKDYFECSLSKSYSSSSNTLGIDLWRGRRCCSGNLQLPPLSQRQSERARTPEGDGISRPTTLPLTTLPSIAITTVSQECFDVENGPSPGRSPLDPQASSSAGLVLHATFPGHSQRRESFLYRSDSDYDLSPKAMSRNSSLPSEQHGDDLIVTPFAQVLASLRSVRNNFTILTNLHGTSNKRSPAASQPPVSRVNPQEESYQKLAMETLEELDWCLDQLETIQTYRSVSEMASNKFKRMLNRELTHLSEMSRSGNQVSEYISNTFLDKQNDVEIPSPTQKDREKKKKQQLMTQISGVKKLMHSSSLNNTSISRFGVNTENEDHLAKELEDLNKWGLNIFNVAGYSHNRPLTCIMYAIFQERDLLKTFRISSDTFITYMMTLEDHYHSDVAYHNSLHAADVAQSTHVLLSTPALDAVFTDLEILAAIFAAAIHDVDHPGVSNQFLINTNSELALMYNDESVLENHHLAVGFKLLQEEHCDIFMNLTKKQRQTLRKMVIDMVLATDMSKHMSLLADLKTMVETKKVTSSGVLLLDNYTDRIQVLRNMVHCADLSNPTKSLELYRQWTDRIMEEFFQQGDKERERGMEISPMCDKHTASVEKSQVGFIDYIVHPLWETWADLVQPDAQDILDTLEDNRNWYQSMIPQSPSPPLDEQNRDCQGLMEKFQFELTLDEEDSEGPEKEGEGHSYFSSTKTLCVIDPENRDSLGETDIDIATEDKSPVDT
Cytochrome P450 2D6 (Homo sapiens), sequence (P10635 whole entry, looked up): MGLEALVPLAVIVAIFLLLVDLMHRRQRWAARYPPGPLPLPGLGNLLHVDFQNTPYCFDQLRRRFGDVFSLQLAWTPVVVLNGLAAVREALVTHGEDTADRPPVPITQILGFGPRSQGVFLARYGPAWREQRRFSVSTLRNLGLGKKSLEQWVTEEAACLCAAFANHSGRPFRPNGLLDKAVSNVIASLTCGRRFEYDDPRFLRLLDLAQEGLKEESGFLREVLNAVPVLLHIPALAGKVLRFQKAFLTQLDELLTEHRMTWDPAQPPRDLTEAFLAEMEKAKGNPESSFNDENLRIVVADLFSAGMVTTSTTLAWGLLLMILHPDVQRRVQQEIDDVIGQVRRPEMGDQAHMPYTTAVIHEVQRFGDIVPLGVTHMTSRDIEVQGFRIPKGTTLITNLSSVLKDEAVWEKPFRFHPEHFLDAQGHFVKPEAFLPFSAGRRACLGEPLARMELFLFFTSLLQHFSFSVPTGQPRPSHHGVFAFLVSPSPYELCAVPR

With `CC(=O)NCC(=O)N[C@H](CCC(=O)O)C(=O)O` (HELM PEPTIDE1{[ac].G.[dE]}$$$$V2.0), the Potency in [1] and in assay [2] was > 46 µM (inactive) each time. Besides, the Potency entry in assay [3], in assay [4], in [6], in assay [7], in assay [8] and in assay [9] was “inactive” in each case. Also, the activity change, negative = inhibition in assay [5] is 3.36% (inactive). The max response turned out to be 6.18% in [5] (setting [13]) and 9.84% in assay [5] (setting [14]).

For `CC(=O)OCCNC(=O)c1cccnc1`, the Potency in assay [1] and in assay [2] was > 46 µM (inactive) throughout. The Potency entry in [3], in [10], in assay [6], in assay [8] and in assay [9] was “inactive” throughout. In assay [5], the activity change, negative = inhibition is 8.28% (inactive). For the same molecule, the values for the max response in assay [5] (setting [13]) and in assay [5] (setting [14]) were 15.6% and 27.8%, respectively.

Regarding `CCCn1c(=O)c2[nH]c(-c3ccc(OCC(=O)Nc4ccc(C(C)=O)cc4)cc3)nc2n(CCC)c1=O`, the Potency in assay [1] and in assay [2] was > 46 µM (inactive) throughout. Moreover, the Potency entry in [3], in assay [6], in assay [7], in assay [8] and in assay [9] was “inactive” each time. Further, the activity change, negative = inhibition in assay [5] was 5.04% (inactive). Further, the max response came to 6.38% in [5] (setting [13]) and 10.1% in [5] (setting [14]).

Consider `CCNC(=O)[C@H]1O[C@H](n2cnc3c(N)nc(NCCc4ccc(CCC(=O)O)cc4)nc32)[C@@H](O)[C@@H]1O`, for which the Potency in assay [1] and in [2] was > 46 µM (inactive) each time. The Potency result in [4], in assay [6], in assay [7], in assay [8] and in assay [9] was “inactive” in each case. Moreover, the activity change, negative = inhibition in [5] was -4.61% (inactive). Moreover, the max response in [5] (setting [13]) is -14.7%; in assay [5] (setting [14]), -19.8%.

For `OC[C@@H]1O[C@@H](n2cnc3c(N[C@H]4CCC[C@@H]4O)ncnc32)[C@H](O)[C@H]1O`, the Potency in [1] and in assay [2] was > 46 µM (inactive) throughout. The Potency entry in [3], in [4], in [6], in [7], in assay [8] and in assay [9] was “inactive” in each case. For the same molecule, in assay [5], the activity change, negative = inhibition was 3.72% (inactive). Besides, the values for the max response in assay [5] (setting [13]) and in [5] (setting [14]) were -18.9% and -17.5%, respectively.

With `CCCN=C(N)NCCC[C@H](N)C(=O)O`, the Potency was > 46 µM (inactive) in [1], > 46 µM (inactive) in assay [2], 3.98 µM (active) in assay [11] and 7.94 µM (active) in assay [12]. In addition, the Potency entry in assay [3], in assay [6], in assay [7], in [8] and in [9] was “inactive” in each case. For the same molecule, in [5], the activity change, negative = inhibition is -1.86% (inactive). The max response was -18.5% in assay [5] (setting [13]) and -20.5% in assay [5] (setting [14]).

`COc1ccccc1N1CCN(CCCCN2C(=O)CCC2=O)CC1`: the values for the Potency in assay [1], in assay [2] and in [11] were > 46 µM (inactive), > 46 µM (inactive) and 3.98 µM (active), respectively. The Potency result in [3], in assay [4], in [6], in [8] and in [9] was “inactive” each time. Further, in [5], the activity change, negative = inhibition was -4.36% (inactive). The max response is -1.96% in assay [5] (setting [13]) and -4.4% in [5] (setting [14]).

On to `CC[N+](C)(CC)CC(=O)Nc1c(C)cccc1C`, for which the Potency in assay [1] and in assay [2] was > 46 µM (inactive) each time. Moreover, the Potency result in assay [3], in [4], in assay [6], in assay [7], in assay [8] and in assay [9] was “inactive” each time. Further, in assay [5], the activity change, negative = inhibition was 0.67% (inactive). Moreover, the max response in assay [5] (setting [13]) is -9.49%; in [5] (setting [14]), -8.79%.

Consider `C[C@@H]1Nc2ccc(Cl)cc2S(=O)(=O)N1`, for which the Potency in assay [1] and in [2] was > 46 µM (inactive) each time. Further, the Potency result in assay [3], in [4], in assay [6], in assay [7], in [8] and in [9] was “inactive” each time. The activity change, negative = inhibition in assay [5] was 6.73% (inactive). Further, the max response in assay [5] (setting [13]) is -1.71%; in assay [5] (setting [14]), 3.08%.

With `Cc1ncc2c(c1O)COP(=O)(O)OC2`, the Potency in [1] and in assay [2] was > 46 µM (inactive) throughout. Moreover, the Potency result in [3], in [4], in assay [6], in [7], in [8] and in assay [9] was “inactive” in each case. For the same molecule, in assay [5], the activity change, negative = inhibition was 0.354% (inactive). For the same molecule, the max response was -3.73% in [5] (setting [13]) and -4.32% in assay [5] (setting [14]).

Turning to `CCCCCCCCCC(=O)O[C@H](CC(=O)O)C[N+](C)(C)C`, the Potency in assay [1] and in assay [2] was > 46 µM (inactive) in each case. For the same molecule, the Potency result in [3], in assay [6], in assay [7], in assay [8] and in assay [9] was “inactive” in each case. Also, the activity change, negative = inhibition in assay [5] is 3.92% (inactive). The max response is -0.114% in assay [5] (setting [13]) and -1.87% in [5] (setting [14]).

For `NCCCNCCCCN(CCCN)/[N+]([O-])=N/O`, the Potency in assay [1] and in assay [2] was > 46 µM (inactive) in each case. In addition, the Potency result in assay [3], in assay [4], in assay [6], in [8] and in assay [9] was “inactive” each time. In addition, the activity change, negative = inhibition in [5] is -0.752% (inactive). Further, the max response in [5] (setting [13]) was -8.77%; in [5] (setting [14]), -8.94%.

For the molecule `Cc1cc([C@](C)(N)C(=O)O)ccc1P(=O)(O)O`, the Potency in [1] and in assay [2] was > 46 µM (inactive) each time. The Potency result in assay [3], in [4], in assay [6], in assay [7], in assay [8] and in assay [9] was “inactive” in each case. Also, the activity change, negative = inhibition in assay [5] is -5.09% (inactive). The results for the max response in [5] (setting [13]) and in assay [5] (setting [14]) were 16.7% and 13.5%, respectively.

Take `CN(CCc1ccc(Cl)c(Cl)c1)CCN1CCCC1`: the Potency in assay [1] and in [2] was > 46 µM (inactive) in each case. The Potency result in assay [3], in assay [8] and in [9] was “inactive” each time. Besides, the activity change, negative = inhibition in assay [5] was -5.91% (inactive). Also, the max response in assay [5] (setting [13]) is 22.4%; in assay [5] (setting [14]), 15.8%.

For the molecule `Cc1o[nH]c(=O)c1CC[C@H](N)C(=O)O`, the Potency in [1] and in assay [2] was > 46 µM (inactive) in each case. In addition, the Potency entry in assay [3], in assay [4], in [6], in assay [7], in assay [8] and in assay [9] was “inactive” in each case. In addition, the activity change, negative = inhibition in assay [5] was 4.78% (inactive). Also, the max response was -7.36% in assay [5] (setting [13]) and -2.41% in assay [5] (setting [14]).
